Experimental data from PubChem BioAssay (Tox21).
Records with an inconclusive call do not appear. Activity calls are given as the source filed them. Unless noted, the call rests on the fitted dose curve; in most records, active means well fitted curve in the direction sought with a large enough effect in the repeat runs; inconclusive means weak or mixed curves; inactive means no such curve, though single readings can be large; an effect the other way counts as inactive or inconclusive.

Experiments:
[1] = qHTS assay to identify small molecule antagonists of the glucocorticoid receptor (GR) signaling pathway - cell viability counter screen (AID 720693); further: nearly all actives have a fitted effect of over 55% in size
[2] = qHTS assay for identifying genotoxic compounds that show differential cytotoxicity against isogenic chicken DT40 cell lines with known DNA damage response pathways - wild type cell line (AID 743012); further: nearly all actives have a fitted effect of over 60% in size; further: potency means the concentration at half of the fitted maximal effect
In short: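 Parental DNA repair-proficient DT40 cells, 300 per well, were pre-incubated ~0.5 h at 37 C/5% CO2, pin-dosed with compounds in DMSO, then incubated 40 h. Viability was read as CellTiter-Glo luminescence after 30 min at room temperature.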

[3] = qHTS assay for identifying genotoxic compounds that show differential cytotoxicity against isogenic chicken DT40 cell lines with known DNA damage response pathways - Rev3 mutant cell line (AID 743014); further: nearly all actives have a fitted effect of over 55% in size; further: potency means the concentration at half of the fitted maximal effect
[4] = qHTS assay for identifying genotoxic compounds that show differential cytotoxicity against isogenic chicken DT40 cell lines with known DNA damage response pathways - Rad54/Ku70 mutant cell line (AID 743015); further: nearly all actives have a fitted effect of over 60% in size; further: potency means the concentration at half of the fitted maximal effect
[5] = qHTS assay to identify small molecule antagonists of the androgen receptor (AR) signaling pathway - cell viability counter screen (AID 743033; further: nearly all actives have a fitted effect of over 45% in size)
[6] = qHTS assay to identify small molecule antagonists of the androgen receptor (AR) signaling pathway using the MDA cell line - cell viability counter screen (AID 743041; further: nearly all actives have a fitted effect of over 45% in size)
In short: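 R1881-driven MDA-kb2 AR-luc cells, 3,000/well, were dosed with library compounds for 16 h; cell health came from CellTiter-Fluor fluorescence in the reporter wells.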

[7] = target: Androgen receptor (Homo sapiens) (UniProt P10275); assay: qHTS assay to identify small molecule agonists of the androgen receptor (AR) signaling pathway (AID 743036; active means well fitted activation curve with a large enough effect in the signal ratio in the repeat runs, with a control signal flat, not every such curve was filed as active; the % refers to the signal ratio)
In short: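 AR-UAS-bla HEK293 cells, plated 4 h before dosing, were treated with compound for 16 h at 37C. beta-Lactamase reporter read after 2 h with LiveBLAzer B/G FRET substrate at room temperature.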

[8] = target: Androgen receptor (Homo sapiens) (UniProt P10275); assay: qHTS assay to identify small molecule agonists of the androgen receptor (AR) signaling pathway using the MDA cell line (AID 743040; further: nearly all actives have a fitted effect of over 20% in size)
In short: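 After a 5 h incubation at 37C and 0% CO2, MDA-kb2 reporter cells were dosed with compounds in DMSO and kept 16 h under the same conditions. Luciferase activity was then read as luminescence with ONE-Glo.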

[9] = target: Androgen receptor (Homo sapiens) (UniProt P10275); assay: qHTS assay to identify small molecule antagonists of the androgen receptor (AR) signaling pathway using the MDA cell line (AID 743042; further: nearly all actives have a fitted effect of over 55% in size)
In short: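 Antagonist mode: compounds plus R1881 agonist added to MDA-kb2 AR-luc cells, incubated 16 h at 37C. Luciferase reporter luminescence quantified, with multiplexed CellTiter-Fluor readout for cell viability.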

[10] = target: Androgen receptor (Homo sapiens) (UniProt P10275); assay: qHTS assay to identify small molecule antagonists of the androgen receptor (AR) signaling pathway (AID 743035; active means well fitted inhibition curve with a large enough effect in the signal ratio in the repeat runs, not every such curve was filed as active; the % refers to the signal ratio)
In short: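 HEK293 cells stably carrying a UAS-driven beta-lactamase reporter (AR-UAS-bla GripTite) were plated for 4 h at 37C, then given compound and the agonist R1881 and incubated 16 h. Reporter activity was read by LiveBLAzer B/G FRET fluorescence after 2 h at room temperature.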

Measured: Potency

Sequence of Androgen receptor (Homo sapiens) (P10275 whole entry, looked up): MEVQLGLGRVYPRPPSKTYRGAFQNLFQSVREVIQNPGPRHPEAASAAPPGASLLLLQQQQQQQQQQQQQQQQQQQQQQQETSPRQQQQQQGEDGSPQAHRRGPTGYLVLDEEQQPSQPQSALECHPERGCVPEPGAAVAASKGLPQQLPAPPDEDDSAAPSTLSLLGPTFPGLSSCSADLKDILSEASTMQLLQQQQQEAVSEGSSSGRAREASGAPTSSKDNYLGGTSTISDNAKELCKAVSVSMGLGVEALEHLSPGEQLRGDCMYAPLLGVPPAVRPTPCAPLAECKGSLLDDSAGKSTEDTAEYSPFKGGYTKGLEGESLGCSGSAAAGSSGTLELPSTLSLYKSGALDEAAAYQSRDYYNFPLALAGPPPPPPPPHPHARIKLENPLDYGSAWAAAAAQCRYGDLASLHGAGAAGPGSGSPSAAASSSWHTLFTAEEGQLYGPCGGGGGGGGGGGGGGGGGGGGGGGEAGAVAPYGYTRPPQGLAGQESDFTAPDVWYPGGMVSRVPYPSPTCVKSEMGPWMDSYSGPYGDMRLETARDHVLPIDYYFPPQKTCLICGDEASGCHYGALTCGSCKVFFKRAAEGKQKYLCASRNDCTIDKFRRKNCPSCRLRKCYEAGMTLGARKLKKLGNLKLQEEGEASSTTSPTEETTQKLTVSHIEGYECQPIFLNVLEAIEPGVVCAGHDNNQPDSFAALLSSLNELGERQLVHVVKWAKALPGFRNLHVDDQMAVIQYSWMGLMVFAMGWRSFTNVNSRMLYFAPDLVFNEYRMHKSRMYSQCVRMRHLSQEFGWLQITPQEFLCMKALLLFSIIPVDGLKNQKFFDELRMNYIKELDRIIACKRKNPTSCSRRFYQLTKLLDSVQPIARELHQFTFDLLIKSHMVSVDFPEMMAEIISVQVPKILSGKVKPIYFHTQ

OC[C@@H](O)C(O)[C@@H](O)CO (stereo not given in full)
inactive: [1] | [2] | [3] | [4] | [5] | [6]

CC(C)CCOC(=O)c1ccccc1
inactive: [1] | [2] | [3] | [4] | [5] | [6]

CCCCCCCCCOC(=O)c1ccccc1C(=O)OCCCCCCCCC
not listed: [10]
inactive: all other assays above

O=NN(CCCl)C(=O)NC1CCCCC1
inactive: [1] | [2] | [3] | [4] | [5] | [6]

C=CCCCCCCCCC(=O)OCCCC
inactive: [1] | [2] | [3] | [4] | [5] | [6]

CC(C)(CO)C(O)C(=O)NCCCO (stereo not given)
inactive: [1] | [2] | [3] | [4] | [5] | [6]

O=C(O)CSCC(=O)NC1CCSC1=O (stereo not given)
not listed: [10]
inactive: all other assays above

CN(C)CCCCl
inactive: [1] | [2] | [3] | [4] | [5]

CCCCCCCCCCCCCCC(=O)NC(CO)CCCCCCCCCCCCCC (stereo not given)
inactive: [1] | [2] | [3] | [4] | [5] | [6]

O=C1CCCCO1
inactive: [1] | [2] | [3] | [4] | [5] | [6]

O=C(O)c1cc2ccccc2nc1C(=O)O
inactive: [1] | [2] | [3] | [4] | [5] | [6]

CCCSSCCC
inactive: [1] | [2] | [3] | [4] | [5] | [6]

CN(C)CCCO[C@@H]1[C@H]2OC(C)(C)O[C@H]2O[C@@H]1C(O)CO (stereo not given in full)
inactive: [1] | [2] | [3] | [4] | [5] | [6]

CN(C)CC/C=C1/c2ccccc2COc2ccc(CC(=O)O)cc21
inactive: [1] | [2] | [3] | [4] | [5] | [6]

COC(C)(OC)OC
inactive: all assays above

CCOc1cccc(N)c1
inactive: [1] | [2] | [3] | [4] | [5] | [6]

CC12CCC(C1)C(C)(C)C2O (stereo not given)
inactive: [1] | [2] | [3] | [4] | [5] | [6]

CC1=C(C(=O)O)N2C(=O)[C@@H](NC(=O)[C@H](N)c3ccccc3)[C@H]2SC1
inactive: [1] | [2] | [3] | [4] | [5] | [6]

CC(C)=CCC[C@@](C)(O)[C@H]1CC=C(C)CC1
inactive: [1] | [2] | [3] | [4] | [5] | [6]

Cc1ccc(C(=O)O)cc1[N+](=O)[O-]
not listed: [7]
inactive: all other assays above

CCCCOCC(C)O (stereo not given)
inactive: [1] | [2] | [3] | [4] | [5] | [6]

OC1OCCOC1O (stereo not given)
inactive: [1] | [2] | [3] | [4] | [5] | [6]

CC(=O)O[C@H]1C[C@@H]2CC[C@@]1(C)C2(C)C
inactive: all assays above

Cc1ccc(C(C)NC(=O)[C@@H](NC(=O)OC(C)C)C(C)C)cc1 (stereo not given in full)
inactive: [1] | [2] | [3] | [4] | [5] | [6]

CC(S)C(C)S (stereo not given)
inactive: all assays above

CCOC(CN1CCN(CC(C)C(=O)c2ccccc2)CC1)c1ccccc1 (stereo not given)
inactive: [1] | [5]
active: [2] 10.6 µM | [3] 13.3 µM | [4] 18.8 µM

OC[C@H]1O[C@@H](O[C@@H]2[C@@H](CO)O[C@](O)(CO)[C@H]2O)[C@H](O)[C@@H](O)[C@H]1O
not listed: [10]
inactive: all other assays above

CC(C)CO
inactive: [1] | [2] | [3] | [4] | [5] | [6]

NCCOCCN
inactive: [1] | [2] | [3] | [4] | [5] | [6]

CCOCCOCC
inactive: [1] | [2] | [3] | [4] | [5] | [6]

COP(=O)(O)OP(=O)(O)OC
inactive: [1] | [2] | [3] | [4] | [5] | [6]

CCCCC1CCC(O)CC1 (stereo not given)
inactive: all assays above

CC1=C(C(=O)O)N2C(=O)[C@@H](NC(=O)[C@H](N)C3=CCC=CC3)[C@H]2SC1
inactive: [1] | [2] | [3] | [4] | [5] | [6]

Cc1cc(-c2ccccc2)nnc1NCCN1CCOCC1
inactive: [1] | [2] | [3] | [4] | [5] | [6]

CCCCCc1cccc(=O)o1
inactive: [1] | [2] | [3] | [4] | [5] | [6]

Cc1cc(C)c(C(=O)O)c(C)c1
inactive: [1] | [2] | [3] | [4] | [5] | [6]

Nc1nnnn1-c1ccccc1
inactive: [1] | [2] | [3] | [4] | [5] | [6]

COC(=O)c1cccc(Cl)c1
inactive: [1] | [2] | [3] | [4] | [5] | [6]

O=C(O)[C@H](O)c1ccccc1
inactive: [1] | [2] | [3] | [4] | [5] | [6]

CC(C)C1OCCN1CCOC(=O)NCCCCCCNC(=O)OCCN1CCOC1C(C)C (stereo not given)
not listed: [5]
inactive: all other assays above

CC(=O)C(C)O (stereo not given)
inactive: [1] | [2] | [3] | [4] | [5] | [6]

CC(C)Cn1cnc2c1c(=O)n(C)c(=O)n2C
inactive: [1] | [2] | [3] | [4] | [5] | [6]

C=CCCCC
inactive: [1] | [2] | [3] | [4] | [5] | [6]

CN(C)CCN(C)CCO
inactive: [1] | [2] | [3] | [4] | [5] | [6]

C[C@@H](O)C(=O)O
inactive: [1] | [2] | [3] | [4] | [5] | [6]

CC(=O)O[Si](C)(OC(C)=O)OC(C)=O
inactive: [1] | [2] | [3] | [4] | [5] | [6]

CCC(=O)CC
inactive: [1] | [2] | [3] | [4] | [5] | [6]

CC(CO)(CO)CO
inactive: [1] | [2] | [3] | [4] | [5] | [6]

O=C(CCCCC(=O)Nc1c(I)cc(I)c(C(=O)O)c1I)Nc1c(I)cc(I)c(C(=O)O)c1I
inactive: [1] | [2] | [3] | [4] | [5] | [6]

N#Cc1cscn1
inactive: [1] | [2] | [3] | [4] | [5] | [6]

c1ccc2c(CC3=NCCN3)cccc2c1
inactive: [1] | [2] | [3] | [4] | [5] | [6]

CC1(C)Oc2ccc(C#N)cc2[C@@H](N2CCCC2=O)[C@@H]1O
inactive: [1] | [2] | [3] | [4] | [5] | [6]

CC(C)Nc1ccccc1
inactive: [1] | [2] | [3] | [4] | [5] | [6]

C[C@H]1[C@@H](c2ccccc2)NC(=O)N1C
inactive: [1] | [2] | [3] | [4] | [5] | [6]

CN1C[C@@H]2C[C@H]1CN2c1cc2c(cc1F)c(=O)c(C(=O)O)cn2C1CC1
inactive: [1] | [5] | [6]
active: [2] 7.5 µM | [3] 9.44 µM | [4] 11.9 µM

Cc1ccc2c(c1)C(=O)c1ccccc1C2=O
inactive: [1] | [5] | [6]
active: [2] 48.4 µM | [3] 54.3 µM | [4] 60.9 µM
